Screening results (PubChem BioAssay)
A selection: hits, their analogues and other compounds. The true share with any hit is near 21%.
CHX counter = Cycloheximide Counterscreen for Small Molecule Inhibitors of Shiga Toxin; cell reporter, cycloheximide protein synthesis inhibition counterscreen; max response, %; actives 12% (n = 300,000); in the data active = max response mostly above about 13%, no sharp cut-off; inactive = mostly below about 14%; note: read at 38.3 µM for the half of the compounds with a filed dose; 0% is about no effect
Shiga inhibitor = A qHTS for Small Molecule Inhibitors of Shiga Toxin | Vero cells, Shiga toxin protein synthesis inhibition reporter | inhibition, % at 38.7 µM | actives 9.2% (n = 290,000) | AID 2315, 2010; in the data active = inhibition mostly above about 28%, no sharp cut-off; inactive = mostly below about 43%; note: 0% is about no effect
NS1 inh = qHTS Assay for Inhibitors of Influenza NS1 Protein Function. AID 2326, 2010. actives 0.4% (n = 270,000). Potency, µM (highest dose often 46.1 µM), for the others: at the top dose activity, positive = more growth; calls by dose curve; note: potency is the fitted concentration of half-maximal effect; actives are rising curves; nearly all actives have a fitted effect of over 50% in size
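Compounds were scored for reversing the slow growth caused by influenza A NS1 in S. cerevisiae, measured by optical density at 600 nm. Assay medium contained 2% galactose at pH 6.0; NS1-free yeast of the same strain were the positive control.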
Sm TGR block = qHTS Assay for the Inhibitors of Schistosoma Mansoni Peroxiredoxins | Schistosoma mansoni thioredoxin glutathione reductase (TGR), Q962Y6 | purified TGR, DTNB reduction, TNB absorbance 405 nm | Potency, µM (top dose mostly 114 µM), for inactives: at the highest dose activity change, negative = inhibition, hits mostly inhibitors | actives 3% (n = 360,000); note: potency is the fitted concentration of half-maximal effect; % is set by controls: 0 for no effect and ±100 for the full control effect; nearly all actives have a fitted effect of over 60% in size
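First, TGR (20 nM dispensed) and NADPH were mixed with compound. Second, a 15 min room-temperature incubation followed. Third, further NADPH and then DTNB were added to start the reaction. Finally, TNB absorbance was monitored kinetically.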
Pf growth 48h = Primary qHTS for delayed death inhibitors of the malarial parasite plastid, 48 hour incubation; actives 5.9% (n = 310,000); AID 504832, 2011; Potency, µM (top dose mostly 28.7 µM), without a hit: at the top dose activity change, negative = inhibition, actives largely listed as inhibitors; P. falciparum luciferase growth in erythrocytes, 48 h; note: potency is the fitted concentration of half-maximal effect; % is set by controls: 0 for no effect and ±100 for the full control effect
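Here the parasites carry a stable luciferase gene and grow inside erythrocytes in Albumax-based RPMI medium with compound for one erythrocytic cycle. Activity is scored as loss of luminescent signal.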
Pf growth 96h = Primary qHTS for delayed death inhibitors of the malarial parasite plastid, 96 hour incubation. P. falciparum luciferase reporter growth, 96 h. Potency, µM (highest dose often 28.7 µM), without a hit: at the top dose activity change, negative = inhibition, most hits filed as inhibitors. actives 6.9% (n = 320,000); note: potency is the fitted concentration of half-maximal effect; % is set by controls: 0 for no effect and ±100 for the full control effect
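Plates of compound plus infected erythrocytes (2% hematocrit, 0.05% parasitemia final) incubate 96 hours, 37 C, 5% CO2. Detection reagent added; reduced luminescence from the parasites' luciferase reporter flags inhibition.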
The depositor's hits bear a star; ? = inconclusive; · = not tested or not shown; [ ] = dose if it differs, or a comment. Unless noted, calls come from the whole dose curve; as a rule, active = well fitted curve in the direction sought with a large enough effect; inconclusive = small, poorly fitted or top-dose-only effect, or another doubt; inactive = no such curve, though single readings can be large; an effect the other way counts as inactive or inconclusive.

SMILES	CHX counter	Shiga inhibitor	NS1 inh	Sm TGR block	Pf growth 48h	Pf growth 96h
COc1ccc2c(c1)cc1c(=O)n(CC(=O)NC(C)C)nc(C)n12	·	·	·	-3%	·	·
CCc1ccc(NC(=O)Cn2c(=O)n(Cc3ccco3)c(=O)c3cccnc32)cc1	·	·	·	-15%	·	·
COc1ccc(NC(=O)c2cccc(N3C(=O)c4cccc([N+](=O)[O-])c4C3=O)c2)cc1	24*	26	2%	-20%	17%	25%
Cc1nc(NC(=O)c2cncc(Br)c2)ccc1Br	10	·	-6%	1%	5%	?
O=c1[nH]c(SCc2cccc(Cl)c2)nc2[nH]ncc12	20*	17	2%	0%	5%	-4%
COc1cc(C(=O)Nc2ccc3nc4n(c(=O)c3c2)CCCC4)ccc1Br	18	-4	2%	-7%	8.3µM*	-3%
O=C(NCc1ccc(F)cc1)c1cccs1	3	18	21%	6%	-16%	?
COc1cccc(-c2cccc(NC(=O)C3CCN(Cc4cnn(C)c4)CC3)c2)c1	7	-3	27%	-2%	?	?
COC(=O)CNC(c1ccccc1Cl)c1cc(Br)ccc1NS(=O)(=O)c1ccc(C)cc1 (stereo not drawn)	9	-7	4%	-3%	3.3µM*	-10%
O=C(NCc1cccnc1)C1CCCN(Cc2cnn(-c3ccccc3)c2-n2cccc2)C1 (stereo not drawn)	-1	-10	2%	-1%	·	12µM*
CN(CC[C@@H](Oc1ccc(C(F)(F)F)cc1)c1ccccc1)CC(=O)O	-5	-6	·	·	·	·
COc1ccc(NS(=O)(=O)c2ccc(N3CCOCC3)c(NC(=O)c3ccco3)c2)cc1	-2	-1	·	2%	?	-18%
CCC(C(=O)OCC(=O)N1CCN(S(=O)(=O)c2ccc(C)cc2C)CC1)c1ccccc1 (stereo not drawn)	·	·	·	0%	13µM*	9.3µM*
CNC(=O)c1c(NC(=O)c2cccc(N3C(=O)CCC3=O)c2)sc2c1CCC2	12	25	9%	?	45%	-22%
CCOC(=O)N/N=C\c1sccc1C	8	15	9%	1%	10%	-2%
Cc1ccc(C)c(N2CCN(C(=O)CCn3c(=S)[nH]c4cc5c(cc4c3=O)OCO5)CC2)c1	-3	-21	21%	-5%	-29%	?
C=CCOc1cccc(C2C(C(=O)c3ccco3)=C(O)C(=O)N2CCN2CCOCC2)c1 (stereo not drawn)	0	45	-3%	25µM*	12%	3%
CC(C)Cn1c(=O)c(C(=O)NCc2ccc3c(c2)OCO3)c(O)c2ccccc21	-1	-7	4%	-3%	?	?
Cn1c(-c2cccs2)nc2ccccc21	35*	125*	·	0%	255%	-7%
c1ccc2c(c1)Cc1cc3ccccc3nc1-2	26*	62*	-52%	9%	-93%	-130%
CCN(C(=O)COC(=O)c1ccc2[nH]c3c(c2c1)CCCC3)C1CCS(=O)(=O)C1 (stereo not drawn)	-2	-8	1%	8%	3%	-7%
CCCC1=NN2C(=N)/C(=C\c3cc(C)n(Cc4ccccc4)c3C)C(=O)N=C2S1	-1	3	-2%	8%	12%	32%
Nc1ccc(Cc2nc3cc4ccccc4cc3[nH]2)cc1	45*	52*	5%	8%	40%	45%
COc1ccccc1CNc1ccc(C(=O)O)cc1	-1	-8	-158%	0%	·	15%
Cc1cccc(C)c1OCCn1c(C2CC(=O)N(Cc3ccc(F)cc3)C2)nc2ccccc21 (stereo not drawn)	·	·	·	-4%	·	·
SMILES	CHX counter	Shiga inhibitor	NS1 inh	Sm TGR block	Pf growth 48h	Pf growth 96h
CC1=C(C(=O)Nc2ccccc2C)C(c2ccccn2)n2ncnc2N1 (stereo not drawn)	·	·	·	3%	·	·
O=[N+]([O-])c1nn(-c2ccc3c(c2)OCCO3)n(O)c1=NCc1ccc(F)cc1	103*	92*	-14%	-14%	120%	-11%
CCOC(=O)c1ccoc1CSCc1ccc(C(=O)OC)o1	-1	33	-49%	28µM*	0%	-1%
COc1cc(C2c3c(-c4c(C)cc(C)cc4O)n[nH]c3C(=O)N2CCCOC(C)C)cc(OC)c1OC (stereo not drawn)	·	·	·	-1%	·	·
O=C(CSCc1c(F)cccc1F)Nc1ccccc1	54*	116*	-6%	-3%	80%	?
Cc1nc2ccc(NC(=O)COc3cccc(F)c3)cc2s1	26*	31	-6%	0%	-22%	27%
Cn1cc(CN2CCN(Cc3ccccc3)CC2)c(-c2cccc(Cl)c2)n1	-2	-15	0%	32µM*	?	?
COc1cccc(Cn2nnc3c(=O)[nH]c(C4CCN(C(=O)c5ccccc5Cl)CC4)nc32)c1	·	·	·	-4%	·	·
O=C(Nc1ccc(Cl)cc1)Nc1nnc(SCc2ccc(Cl)cc2)s1	-7	-15	1%	?	-7%	5.2µM*
Cc1ccc(NC(=O)c2cnccn2)cc1C	34*	·	-8%	-4%	156%	-14%
Cc1ccccc1-n1ccnc1SCC(=O)NC1CCCC1	-1	-1	-8%	0%	5%	1%
CC(C)/C(=N/[N+](C)(C)C)c1ccccc1	·	·	0%	·	·	·
CC(C)c1ccccc1NC(=S)NCC1(N(C)C)CCCCC1	-1	-16	2%	-4%	?	?
O=C(O)Cc1ccc(N=Cc2c(O)ccc3ccccc23)cc1	-1	9	-9%	-26%	-1%	46%
Cc1nc2ccccn2c1C(=O)NNC(=S)Nc1ccc(Cl)cc1	-1	19*	-17%	-9%	-4%	-14%
COc1ccccc1/C=N/NC(=O)CSc1cc(C)nc2ccccc12	7	-3	0%	11%	12%	?
CCOC(=O)c1c(N2C(=O)C=CC2=O)sc(C)c1C	10	-3	-32%	0.45µM*	-1%	20%
NC(=O)C1CCCN(C(=O)CCCNC(=O)c2ccc(Cl)cc2)C1 (stereo not drawn)	-4	-7	4%	6%	9%	7%
CCOc1ccccc1NC1=C(Cl)C(=O)N(c2ccc(OC)cc2)C1=O	0	13	-5%	-27%	-4%	35%
O=C(Nc1ncccc1Cl)c1ccc2c(c1)OCCO2	32*	84*	·	5%	310%	20%
CCCCOC(=O)Oc1ccc2c(=O)c(Oc3cccc(C)c3)coc2c1	35*	11	-6%	-1%	58%	?
Cc1cc(NC(=O)c2cc(-c3ccc(Cl)c(Cl)c3)on2)n(-c2ccccc2)n1	·	·	·	2%	·	·
O=C(NCc1ccc(Cl)cc1)C1CCCN(c2cnccn2)C1 (stereo not drawn)	-3	-6	8%	-10%	4%	-14%
COc1cc(OC)cc(C(=O)NCC(=O)OCC(=O)Nc2ccc(C)c(S(=O)(=O)N3CCOCC3)c2)c1	·	·	·	-11%	5%	13%
CCCC(=O)Nc1cccc(-c2nc3cc(C)c(C)cc3o2)c1	39*	84*	-9%	1%	256%	370%
